Among the data in PubChem BioAssay (NCI) are growth values, retold here.

This is part of a sample that, as a whole, favours compounds with a hit. Of some 83,000 tested, about 20% had one in any assay.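 The test compound was applied at a single concentration to cells in 96-well plates for 48 hours, and percent growth was recorded.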 Values without a mark were called inactive. Activity calls are given as the source filed them. Rule for the calls: active = growth percent below 10; inactive = the rest.

Some test systems named below: DU-145 prostate; K-562 leukemia; MALME-3M melanoma; MDA-MB-231 breast; RXF 393 renal; SF-268 CNS; SF-295 CNS; SF-539 CNS; UACC-257 melanoma; M14 melanoma; HCT-15 colon; HT29 colon; SNB-75 CNS; SNB-19 CNS; PC-3 prostate; SK-MEL-5 melanoma; UACC-62 melanoma; LOX IMVI melanoma; SK-MEL-28 melanoma; U251 CNS.
Common to all, as to test: NCI-60 one-dose screen, 48 h (100 = growth as untreated, 0 = no growth, -100 = all killed)
Conditions in all cases: 10 µM unless noted

With `C#CCOc1cccc(-c2ncnc3cc(NC(=O)C=C)ccc23)c1`, the growth in the assay on DU-145 prostate was 15.6%; with K-562 leukemia it was 24.2%; with MALME-3M melanoma, 60.5%; in the assay with MDA-MB-231 breast, 15.8%; in the assay on RXF 393 renal, 30.8%; in the assay with SF-268 CNS, 49.6%. Moreover, the growth was 43.2% in the assay on SF-295 CNS; 8.33% (active) in the assay with SF-539 CNS; 62.5% with UACC-257 melanoma; 45.6% with M14 melanoma; 24% in the assay on HCT-15 colon; 10.8% with HT29 colon. Also, the growth was 10.6% with SNB-75 CNS; 50.6% with SNB-19 CNS; 37.2% in the assay with PC-3 prostate; 68.5% in the assay on SK-MEL-5 melanoma; 34.6% in the assay with UACC-62 melanoma; 34.1% with LOX IMVI melanoma. For the same compound, the growth in the assay with SK-MEL-28 melanoma was 70.5%.

Take `Cc1n[nH]c2ccc(Br)cc2c1=O`: the growth in the assay on DU-145 prostate is 104%; in the assay with K-562 leukemia, 91.4%; in the assay on MALME-3M melanoma, 97.4%; in the assay with MDA-MB-231 breast it was 121%; with RXF 393 renal, 103%; with SF-268 CNS, 107%. In addition, the growth is 87% in the assay on SF-295 CNS; 98.1% with SF-539 CNS; 108% with UACC-257 melanoma; 103% with M14 melanoma; 100% in the assay with HCT-15 colon; 98.3% in the assay on HT29 colon. The growth is 102% with SNB-75 CNS; 109% in the assay with SNB-19 CNS; 100% in the assay with U251 CNS; 90.9% in the assay on PC-3 prostate; 97.4% in the assay on SK-MEL-5 melanoma; 112% in the assay with UACC-62 melanoma. The growth with SK-MEL-28 melanoma is 113%.

On to `CC(C)CCN(CCC(C)C)CC(O)c1cc2c(c3ccccc13)CCCC2` (configuration not stated), for which the growth in the assay with DU-145 prostate was 60.8%; with K-562 leukemia, 43.5%; in the assay with MALME-3M melanoma it was 94.3%; in the assay on MDA-MB-231 breast, 37.7%; in the assay with RXF 393 renal it was 62.1%; in the assay on SF-268 CNS, 71.9%. Also, the growth was 76.5% in the assay with SF-295 CNS; 82.1% in the assay with SF-539 CNS; 99.4% with UACC-257 melanoma; 89.3% with M14 melanoma; 59.4% with HCT-15 colon; 32.2% in the assay on HT29 colon. For the same compound, the growth with SNB-75 CNS was 91.6%; in the assay with SNB-19 CNS, 97.8%; in the assay on PC-3 prostate, 66.4%; in the assay on SK-MEL-5 melanoma, 72.7%; in the assay on UACC-62 melanoma, 49.8%; with LOX IMVI melanoma, 51.9%. For the same compound, the growth in the assay on SK-MEL-28 melanoma was 94.7%.

For `CC1(C)CC[C@]2(C(=O)N[C@H](CO)Cc3ccccc3)CC[C@]3(C)C(=CC[C@@H]4[C@@]5(C)CCCNC(C)(C)[C@@H]5CC[C@]43C)[C@@H]2C1`, the growth was 93.7% with DU-145 prostate; 1.94% (active) in the assay with K-562 leukemia; 106% with MALME-3M melanoma; 70.1% with MDA-MB-231 breast; 78.4% in the assay with RXF 393 renal; 85.7% in the assay on SF-268 CNS. The growth is 102% in the assay on SF-295 CNS; 90.4% in the assay with SF-539 CNS; 106% in the assay with UACC-257 melanoma; 71.4% with M14 melanoma; 60.5% in the assay with HCT-15 colon; 10.6% in the assay with HT29 colon. In addition, the growth in the assay with SNB-75 CNS is 87.1%; in the assay with SNB-19 CNS, 84.8%; in the assay with U251 CNS, 68.9%; in the assay on PC-3 prostate, 25.7%; in the assay on SK-MEL-5 melanoma it was 90.7%; in the assay on UACC-62 melanoma, 78.5%. The growth in the assay with SK-MEL-28 melanoma was 106%.

Turning to `CC1(C)[C@@H](O[C@@H]2OC[C@@H](O[C@@H]3O[C@H](CO)[C@@H](O)[C@H](O)[C@H]3O[C@@H]3OC[C@@H](O)[C@H](O)[C@H]3O)[C@H](O)[C@H]2O[C@@H]2O[C@H](CO)[C@@H](O)[C@H](O)[C@H]2O)CC[C@]2(C)[C@H]3CC[C@]45OC[C@@]6(CC[C@](C)(C=O)C[C@H]64)[C@H](O)C[C@@]5(C)[C@]3(C)CC[C@@H]12`, the growth in the assay on DU-145 prostate was -82.1% (active); in the assay with K-562 leukemia it was -18% (active); in the assay with MALME-3M melanoma, -79.8% (active); in the assay with MDA-MB-231 breast, -59.5% (active); in the assay with RXF 393 renal, -77.2% (active); in the assay with SF-268 CNS it was -55.1% (active). In addition, the growth in the assay on SF-295 CNS is -89% (active); with SF-539 CNS it was -22.6% (active); in the assay on UACC-257 melanoma, -87.1% (active); in the assay on M14 melanoma, -85% (active); in the assay on HCT-15 colon, -46.4% (active); in the assay with HT29 colon, -85.3% (active). Further, the growth is -78.5% (active) in the assay with SNB-75 CNS; -68.4% (active) in the assay on SNB-19 CNS; -89.8% (active) in the assay on U251 CNS; -85.1% (active) with PC-3 prostate; -27.7% (active) in the assay with SK-MEL-5 melanoma; -71.8% (active) with UACC-62 melanoma. Also, the growth in the assay on SK-MEL-28 melanoma is -76.4% (active).

Take `CN(C)CCN1C(=O)c2cccc3c(/C=C/CN4C(=O)c5cccc6cccc(c56)C4=O)ccc(c23)C1=O`: the growth was 113% with DU-145 prostate; -46.8% (active) in the assay on K-562 leukemia; -62.4% (active) with MALME-3M melanoma; -57.4% (active) in the assay on MDA-MB-231 breast; 57% in the assay on RXF 393 renal; 101% with SF-268 CNS. Further, the growth in the assay on SF-295 CNS was 106%; in the assay with SF-539 CNS it was 92.8%; in the assay on UACC-257 melanoma, 92%; with M14 melanoma it was 77.9%; in the assay on HCT-15 colon it was -75.6% (active); in the assay with HT29 colon, 94%. In addition, the growth in the assay on SNB-75 CNS is 90.6%; with SNB-19 CNS, 18.7%; in the assay with PC-3 prostate it was 71.7%; in the assay with SK-MEL-5 melanoma, 82.2%; with UACC-62 melanoma it was 98.7%; in the assay with LOX IMVI melanoma, 30.3%. Moreover, in the assay with SK-MEL-28 melanoma, the growth was -56.5% (active).

For the compound `COc1cc(/C=C/C(=O)c2ccc(-n3cc(CN4CCN(c5cc6c(cc5F)c(=O)c(C(=O)O)cn6C5CC5)CC4)nn3)cc2)ccc1O`, the growth was 77.5% in the assay on DU-145 prostate; 40.5% in the assay with K-562 leukemia; 94.5% in the assay with MALME-3M melanoma; 73.6% with MDA-MB-231 breast; 70.9% in the assay with RXF 393 renal; 56.4% with SF-268 CNS. Further, the growth in the assay on SF-295 CNS is 80.2%; in the assay with SF-539 CNS, 60.1%; in the assay with UACC-257 melanoma, 87.7%; in the assay with M14 melanoma, 79%; in the assay with HCT-15 colon, 71.7%; with HT29 colon it was 53.3%. Besides, the growth in the assay on SNB-75 CNS was 89.2%; with SNB-19 CNS it was 53.8%; in the assay on U251 CNS it was 34.3%; in the assay with PC-3 prostate, 74%; in the assay with SK-MEL-5 melanoma, 78.7%; in the assay on UACC-62 melanoma it was 61.2%. In addition, the growth with SK-MEL-28 melanoma was 95.8%.

As for `O=C1/C(=C\c2ccccn2)c2ccccc2N1c1c(Cl)cccc1Cl`, the growth in the assay on DU-145 prostate was -0.0912% (active); in the assay on K-562 leukemia, 9.42% (active); in the assay with MALME-3M melanoma, 67.3%; with MDA-MB-231 breast, 15.7%; with RXF 393 renal, -35.2% (active); with SF-268 CNS it was 7.81% (active). In addition, the growth was 12.3% in the assay with SF-295 CNS; 1.27% (active) in the assay on SF-539 CNS; 59.3% with UACC-257 melanoma; -43.6% (active) in the assay on M14 melanoma; 12.6% in the assay on HCT-15 colon; 10.8% in the assay with HT29 colon. Further, the growth in the assay with SNB-75 CNS was -28.2% (active); with SNB-19 CNS, 34.8%; in the assay with U251 CNS it was -2.48% (active); with PC-3 prostate, 31.4%; in the assay on SK-MEL-5 melanoma, 23.7%; in the assay with UACC-62 melanoma, 24.9%. Also, in the assay on SK-MEL-28 melanoma, the growth was 14.6%.
